Screens as filed in PubChem BioAssay.
The entries come from a sample that favours hits as a whole.
Pf Dd2 growth = qHTS Primary assay for Inhibitors of Plasmodium falciparum Dd2 growth in vitro; Potency, µM (titrated, usually from 28.9 µM), without a hit: at the top dose activity, negative = inhibition, actives largely listed as inhibitors; AID 1347417, 2020; P. falciparum Dd2 growth, SYBR Green, 72 h; hit rate 4.3% among 120,000; active = well fitted inhibition curve with a large enough effect;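 note: plate controls were DMSO vehicle for no effect and reference drug for full effect; nearly all actives have a fitted effect of over 65% in size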
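Infected erythrocytes (Dd2, 0.3% parasitemia, 2.5% hematocrit final) are added to compound in RPMI-1640/Albumax II medium, grown 72 h at 37C in low oxygen, then lysed with saponin/Triton-X containing SYBR Green and read by fluorescence.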
Numbers without * were called inactive; i = inactive; [ ] = remark or other dose. Potency is the fitted concentration of half-maximal effect.

SMILES | Pf Dd2 growth
Cc1ccc(CN2C(=O)NC3(CCN(C(=O)c4ccc(C#N)cc4)CC3)C2=O)cc1 | -1%
Cc1nc(C(=O)N2CCC(c3nnc(CN4CCCC4)n3C)CC2)cs1 | 18%
Cc1ccc2c(c1)c(=O)c(C(=O)c1ccccc1)cn2Cc1ccccc1F | 13µM*
Cc1cccc(-c2noc(-c3ccccc3OCC(=O)Nc3ccc([N+](=O)[O-])cc3)n2)c1 | 13%
CCCNC(=O)N1CCc2cc(OC)c(OC)cc2C1CNC(=O)c1ccccc1C (stereo not drawn) | 8.9µM*
N#Cc1ccc(CN2CC3(C2)NC(=O)c2ccccc2O3)cc1 | i
CN(Cc1cccnc1)c1nc2c(c(=O)[nH]1)CCN(Cc1ccc(F)cc1)CC2 | 20%[5.79 µM]
COc1cccc(CN2CC[C@H](c3nc4ccccc4[nH]3)C2)c1 | -21%[44.1 µM]
O=C(Nc1ccc(Cl)cc1Cl)c1ccc2cc[nH]c2n1 | -7%
CC(C)[S+](=O)([O-])N1CCN(c2ccc(C=O)cc2)C(=O)C1 | 7%
Cc1noc(C)c1-c1cc(-c2cnn(C)c2)cn2cncc12 | -9%[44.1 µM]
CCNC(=O)Nc1ccc(OCC(=O)N2CCN(c3cccc(OC)c3)CC2)nc1 | 0%
COCC[C@]1(O)CCN(Cc2cc(F)ccc2-n2cccn2)C[C@H]1C | -4%
CC(C)c1ccc(Nc2n[nH]c(C(O)C3CC3)n2)cc1 (stereo not drawn) | -8%[44.1 µM]
O=C(CN1C(=O)NC2(CCOCC2)C1=O)Nc1ccc2c(c1)OCCO2 | 22%
O=c1cc(N2CCOCC2)oc2c(N3CCOCC3)nccc12 | -3%[44.1 µM]
CCOc1cc(=O)n2c(c1C(=O)Nc1cccc(C)c1)CCCC2 | 22%
C=CCNC(=O)N[C@H]1C[C@@H](C(=O)N[C@@H](C(=O)OC)C(C)C)N(C(=O)CSC)C1 | -17%[44.1 µM]
Cc1noc([C@@H]2CN(C(=O)CCc3ccccc3)C[C@H]2CO)n1 | 43%
CCN1C(=O)COC[C@@H]1[C@H](O)c1ccc(NC(=O)c2cccs2)cc1 | i
CN(C)Cc1cn2c(=O)n(C)cc(-c3ccc(O)c(F)c3)c2n1 | i
CCN1CCC(N(Cc2ccc3c(c2)OCO3)C(=O)Nc2cccc(C)c2C)CC1 | 18%
COc1ccc(-c2cc(N3CCC(NC(=O)COc4ccc(F)cc4)CC3)n[nH]2)cc1 | -10%
Cc1ccncc1C(=O)N1CCCN(S(=O)(=O)c2ccccc2)CCC(=O)NCC1 | -6%
COCC(=O)N(C1CCOCC1)C1CCN(C(=O)c2cccc(C)c2)CC1 | -25%
SMILES | Pf Dd2 growth
O=C(Nc1cc(Cl)ccc1O)c1cc2nc(-c3ccc4c(c3)OCO4)cc(C(F)(F)F)n2n1 | 1.6µM*
O=C(Nc1nc2n(n1)C(c1ccc(F)cc1)C=C(c1ccccc1)N2)c1ccco1 (stereo not drawn) | 10µM*
CC(=O)N1CCN(C(=O)c2cccc(-c3ccco3)c2)CC(O)C1 (stereo not drawn) | -8%
Cc1ccccc1C(=O)N1CCc2nc(C(C)C)nc(-c3ccc(O)cc3)c2C1 | -1%
O=C1CC(c2ccccc2)N(S(=O)(=O)c2ccccc2)CCCCCN1 (stereo not drawn) | i
CCOc1ccc(-c2nnc(SCC(=O)NC3CCCC3)nc2-c2ccc(OCC)c(OC)c2)cc1OC | 91%
O=C(NCCCn1ccnc1)c1ccc(C2CCCNC2)cc1 (stereo not drawn) | 12%
Cc1ccc2nc(N(Cc3cccnc3)C(=O)c3ccco3)sc2c1 | 10µM*
CC1=C(C(=O)Nc2cc(Cl)ccc2C)C(c2ccccc2F)n2ncnc2N1 (stereo not drawn) | 10%
COc1ccc(CN2C(=O)COC[C@H]2C(=O)N2CCC(C)CC2)c(OC)c1 | 20%
CCCCn1c(SCC(=O)NCc2ccc(C)cc2)nc2c(sc3ccccc32)c1=O | 46%
COc1ccc(C[C@H](N)C(=O)NCc2c(C)ncc3c2CCNC3)cc1 | -11%
O=C1COc2ccc(Nc3ccccc3)nc2CN1CCOc1ccccc1 | -9%[44.1 µM]
COCCN1CCNc2nc(CNc3ccon3)n(Cc3ccccc3)c2C1=O | 11µM*
COc1ccc2nc3n(c2c1)[C@@H](CNCc1ccc(C#N)cc1)COC3 | i
CC(C)NC(=O)N1CCC2(CC1)CN(C(=O)Cc1c[nH]c3ccccc13)CCO2 | 3%
Cc1ccc(NC(=O)C(=O)NCC(c2cccnc2)N2CCN(Cc3ccccc3)CC2)cc1C (stereo not drawn) | 5.6µM*
Cc1ccc(C)c(N2CCN(C(=O)c3cn(CC(C)C)c(=O)c4c3c3ccccc3n4C)CC2)c1 | 2.5µM*
CC(C)(C)OC(=O)N1CCC(c2c(C(=O)NC3CCCCC3)cnn2-c2cccc(Cl)c2)CC1 | 8.9µM*
CNC(=O)[C@@H]1CN(Cc2ccccc2OC(F)(F)F)C[C@H]1CO | 6%
Cc1csc(Nc2ccc3ncn(Cc4ccccn4)c(=O)c3n2)n1 | -21%[44.1 µM]
COc1ccc(Nc2cnc3ccc(-c4ccc(OC)c(OC)c4)nn23)cn1 | i
